Assay [1] concerns the target T1, Protein kinase C zeta type (Homo sapiens) (UniProt Q05513).
T1 sequence (whole entry): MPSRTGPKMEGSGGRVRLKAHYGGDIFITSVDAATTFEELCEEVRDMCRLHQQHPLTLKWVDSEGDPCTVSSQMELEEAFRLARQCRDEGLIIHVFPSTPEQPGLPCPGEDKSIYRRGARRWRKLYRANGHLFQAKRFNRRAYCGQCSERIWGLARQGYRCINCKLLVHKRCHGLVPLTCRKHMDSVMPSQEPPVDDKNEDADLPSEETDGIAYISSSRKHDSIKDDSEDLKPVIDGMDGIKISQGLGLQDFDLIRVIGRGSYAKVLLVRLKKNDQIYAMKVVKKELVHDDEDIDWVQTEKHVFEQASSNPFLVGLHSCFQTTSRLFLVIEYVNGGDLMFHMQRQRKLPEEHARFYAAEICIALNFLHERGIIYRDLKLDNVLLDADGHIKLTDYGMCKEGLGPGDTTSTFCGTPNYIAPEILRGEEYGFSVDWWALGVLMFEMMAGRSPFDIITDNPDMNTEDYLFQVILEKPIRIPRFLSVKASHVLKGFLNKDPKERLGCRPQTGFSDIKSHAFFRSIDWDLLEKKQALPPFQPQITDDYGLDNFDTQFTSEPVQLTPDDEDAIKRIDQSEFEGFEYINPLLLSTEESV
Conditions: at 1 µM; call rule not given here.

For assay [2], the target named is T2, Mitogen-activated protein kinase kinase kinase 5 (Homo sapiens) (UniProt Q99683).
T2 sequence (whole entry): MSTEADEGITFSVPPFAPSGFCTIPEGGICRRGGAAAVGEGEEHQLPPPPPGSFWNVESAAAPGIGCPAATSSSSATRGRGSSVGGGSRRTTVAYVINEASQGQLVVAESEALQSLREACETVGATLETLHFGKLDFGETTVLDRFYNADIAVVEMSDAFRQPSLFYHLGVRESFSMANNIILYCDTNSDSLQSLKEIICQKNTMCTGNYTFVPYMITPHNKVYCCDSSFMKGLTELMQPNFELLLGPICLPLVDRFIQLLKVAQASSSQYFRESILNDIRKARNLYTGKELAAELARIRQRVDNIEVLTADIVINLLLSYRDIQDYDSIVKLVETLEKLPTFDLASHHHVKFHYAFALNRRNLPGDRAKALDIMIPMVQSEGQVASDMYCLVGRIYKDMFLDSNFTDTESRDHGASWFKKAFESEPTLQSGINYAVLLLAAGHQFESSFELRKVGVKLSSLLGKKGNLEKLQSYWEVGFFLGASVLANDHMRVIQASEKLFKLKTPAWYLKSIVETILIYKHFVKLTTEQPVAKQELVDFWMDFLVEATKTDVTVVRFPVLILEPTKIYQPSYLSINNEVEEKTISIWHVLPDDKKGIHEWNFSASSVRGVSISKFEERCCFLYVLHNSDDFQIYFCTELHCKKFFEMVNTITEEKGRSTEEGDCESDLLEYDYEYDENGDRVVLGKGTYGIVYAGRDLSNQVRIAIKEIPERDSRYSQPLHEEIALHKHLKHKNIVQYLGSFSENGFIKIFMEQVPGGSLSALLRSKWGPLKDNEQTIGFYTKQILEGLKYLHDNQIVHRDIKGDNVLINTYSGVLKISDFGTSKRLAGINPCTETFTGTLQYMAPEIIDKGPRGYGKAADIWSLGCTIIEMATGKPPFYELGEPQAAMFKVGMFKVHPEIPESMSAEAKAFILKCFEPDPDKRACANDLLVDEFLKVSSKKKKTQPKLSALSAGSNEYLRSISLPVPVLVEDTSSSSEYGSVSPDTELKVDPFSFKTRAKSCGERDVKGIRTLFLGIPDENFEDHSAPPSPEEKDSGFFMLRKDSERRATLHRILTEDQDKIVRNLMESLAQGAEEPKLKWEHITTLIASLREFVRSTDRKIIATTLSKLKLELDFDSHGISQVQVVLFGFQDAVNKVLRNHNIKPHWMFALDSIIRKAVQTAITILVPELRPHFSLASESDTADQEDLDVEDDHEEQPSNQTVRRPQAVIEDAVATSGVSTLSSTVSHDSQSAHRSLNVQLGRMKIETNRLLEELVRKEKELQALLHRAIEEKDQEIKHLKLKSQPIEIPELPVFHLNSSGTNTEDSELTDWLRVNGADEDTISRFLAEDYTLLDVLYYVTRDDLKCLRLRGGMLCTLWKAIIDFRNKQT
Conditions: at 10 µM.

The target of assay [3] is Tyrosine-protein kinase ABL1 (Homo sapiens) (UniProt P00519). Conditions: at 1 µM.
Sequence of Tyrosine-protein kinase ABL1 (Homo sapiens) (P00519 whole entry): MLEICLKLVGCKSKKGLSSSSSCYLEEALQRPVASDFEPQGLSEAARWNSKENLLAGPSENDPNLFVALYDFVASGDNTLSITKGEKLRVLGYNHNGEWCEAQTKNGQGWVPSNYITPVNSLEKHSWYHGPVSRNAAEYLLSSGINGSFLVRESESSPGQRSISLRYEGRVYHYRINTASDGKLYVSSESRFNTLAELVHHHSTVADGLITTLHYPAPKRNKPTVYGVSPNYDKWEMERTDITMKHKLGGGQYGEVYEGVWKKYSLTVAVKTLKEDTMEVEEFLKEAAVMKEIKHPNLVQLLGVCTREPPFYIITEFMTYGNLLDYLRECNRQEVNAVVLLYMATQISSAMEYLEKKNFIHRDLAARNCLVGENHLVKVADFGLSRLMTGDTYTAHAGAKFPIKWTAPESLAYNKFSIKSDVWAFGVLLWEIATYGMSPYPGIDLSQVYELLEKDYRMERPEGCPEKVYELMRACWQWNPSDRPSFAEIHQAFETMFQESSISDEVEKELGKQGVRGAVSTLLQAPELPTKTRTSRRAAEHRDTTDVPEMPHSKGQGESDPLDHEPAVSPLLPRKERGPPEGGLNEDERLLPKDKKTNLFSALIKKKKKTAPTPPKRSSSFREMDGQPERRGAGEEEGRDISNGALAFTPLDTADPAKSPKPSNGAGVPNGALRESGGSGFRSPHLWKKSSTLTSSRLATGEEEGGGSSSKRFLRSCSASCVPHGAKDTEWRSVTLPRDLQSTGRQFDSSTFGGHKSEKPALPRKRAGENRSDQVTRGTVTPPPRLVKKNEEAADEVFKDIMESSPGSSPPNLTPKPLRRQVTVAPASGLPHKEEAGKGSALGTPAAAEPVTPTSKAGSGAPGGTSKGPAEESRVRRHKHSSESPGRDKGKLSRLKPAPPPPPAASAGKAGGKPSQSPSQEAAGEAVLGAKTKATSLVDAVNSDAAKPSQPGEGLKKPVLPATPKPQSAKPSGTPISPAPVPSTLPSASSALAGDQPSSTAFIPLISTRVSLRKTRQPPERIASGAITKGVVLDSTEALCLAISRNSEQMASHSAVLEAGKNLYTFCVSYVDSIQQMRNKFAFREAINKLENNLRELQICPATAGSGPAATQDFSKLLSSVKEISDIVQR
Assay [4] has the same target. The following applies: at 10 µM.
Assay [5] deals with Tyrosine-protein kinase ABL2 (Homo sapiens) (UniProt P42684). Conditions: at 1 µM.
Sequence of Tyrosine-protein kinase ABL2 (Homo sapiens) (P42684 whole entry): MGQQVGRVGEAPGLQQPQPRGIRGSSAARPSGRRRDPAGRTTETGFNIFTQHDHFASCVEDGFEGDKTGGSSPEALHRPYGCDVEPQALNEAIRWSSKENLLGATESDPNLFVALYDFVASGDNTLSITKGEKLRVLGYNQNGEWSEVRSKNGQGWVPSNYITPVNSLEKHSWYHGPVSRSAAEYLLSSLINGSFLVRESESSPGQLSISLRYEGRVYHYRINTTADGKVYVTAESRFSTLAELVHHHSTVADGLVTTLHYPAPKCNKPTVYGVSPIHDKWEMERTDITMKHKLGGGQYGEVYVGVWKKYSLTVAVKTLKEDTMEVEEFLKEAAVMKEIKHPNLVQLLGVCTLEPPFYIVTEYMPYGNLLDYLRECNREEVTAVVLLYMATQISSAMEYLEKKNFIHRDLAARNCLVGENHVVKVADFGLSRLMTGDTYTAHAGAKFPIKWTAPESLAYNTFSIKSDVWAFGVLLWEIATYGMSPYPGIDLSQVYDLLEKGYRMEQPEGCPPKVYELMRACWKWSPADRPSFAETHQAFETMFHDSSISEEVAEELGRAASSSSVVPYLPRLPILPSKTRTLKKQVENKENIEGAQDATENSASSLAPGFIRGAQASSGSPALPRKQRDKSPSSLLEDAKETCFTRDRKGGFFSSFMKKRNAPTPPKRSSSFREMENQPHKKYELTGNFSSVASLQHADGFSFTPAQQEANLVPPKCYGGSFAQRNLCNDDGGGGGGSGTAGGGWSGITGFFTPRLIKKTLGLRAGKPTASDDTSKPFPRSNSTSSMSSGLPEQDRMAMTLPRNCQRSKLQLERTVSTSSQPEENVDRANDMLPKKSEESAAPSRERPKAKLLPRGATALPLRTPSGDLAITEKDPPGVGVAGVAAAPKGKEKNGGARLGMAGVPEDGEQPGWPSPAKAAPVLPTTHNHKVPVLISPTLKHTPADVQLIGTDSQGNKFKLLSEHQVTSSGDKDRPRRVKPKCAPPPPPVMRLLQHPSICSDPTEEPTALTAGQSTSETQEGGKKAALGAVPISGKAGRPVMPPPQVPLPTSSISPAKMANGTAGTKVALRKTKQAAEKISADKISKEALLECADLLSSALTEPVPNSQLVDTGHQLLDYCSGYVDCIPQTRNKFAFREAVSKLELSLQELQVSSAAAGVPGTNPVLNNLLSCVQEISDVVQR
The target is the same in assay [6]. The following applies: at 10 µM.
Assay [7] has as its target T3, Aurora kinase A (Homo sapiens) (UniProt O14965).
T3 sequence (whole entry): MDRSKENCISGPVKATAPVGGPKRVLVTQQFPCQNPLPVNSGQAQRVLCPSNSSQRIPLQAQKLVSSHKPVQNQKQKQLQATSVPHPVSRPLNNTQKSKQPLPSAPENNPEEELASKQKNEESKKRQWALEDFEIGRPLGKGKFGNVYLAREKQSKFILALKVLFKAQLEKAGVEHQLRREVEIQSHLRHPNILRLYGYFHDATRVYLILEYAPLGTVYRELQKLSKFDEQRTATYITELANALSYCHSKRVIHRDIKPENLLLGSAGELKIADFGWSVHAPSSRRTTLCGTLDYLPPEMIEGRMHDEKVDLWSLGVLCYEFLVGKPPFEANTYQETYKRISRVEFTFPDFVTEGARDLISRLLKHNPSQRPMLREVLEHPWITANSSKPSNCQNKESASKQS
Conditions: at 1 µM.

For assay [8], the target named is T3, Aurora kinase A (Homo sapiens). The following applies: at 10 µM.
Assay [9] addresses Aurora kinase B (Homo sapiens) (UniProt Q96GD4). Conditions: at 1 µM.
Assay [10] shares this target. The following applies: at 10 µM.

Sequence of Aurora kinase B (Homo sapiens) (Q96GD4 whole entry): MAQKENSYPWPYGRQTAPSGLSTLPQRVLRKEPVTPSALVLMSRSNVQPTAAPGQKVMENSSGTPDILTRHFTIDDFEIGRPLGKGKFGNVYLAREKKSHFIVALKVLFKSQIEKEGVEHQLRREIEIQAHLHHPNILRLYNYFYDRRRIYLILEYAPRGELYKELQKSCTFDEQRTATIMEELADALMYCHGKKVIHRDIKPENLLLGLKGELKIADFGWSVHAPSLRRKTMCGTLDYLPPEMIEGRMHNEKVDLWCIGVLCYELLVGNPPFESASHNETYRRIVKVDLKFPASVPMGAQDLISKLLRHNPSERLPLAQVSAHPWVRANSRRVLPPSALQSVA

`O=[N+]([O-])/C=C/c1ccc2c(c1)OCO2`: the residual activity is 93% (inactive) in assay [1]; 90% in assay [2]; 96% in assay [3]; 86% in assay [4]; 104% in assay [5]; 92% in assay [6]. Besides, the residual activity amounted to 99% in [7], 109% in assay [8], 108% in assay [9] and 90% in assay [10].

For `COC(=O)[C@@]1(O)C[C@H]2O[C@]1(C)n1c3ccccc3c3c4c(c5c6ccccc6n2c5c31)C(=O)NC4`, the residual activity in assay [1] was 52% (inactive); in assay [2] it was 0%; in assay [3], 80%; in [4], 51%; in assay [5], 79%; in assay [6], 35%. Also, the residual activity in assay [7] was 2%; in [8], -1%; in [9], 0%; in assay [10], 0%.

For `CCn1cnc2c(Nc3cccc(Cl)c3)nc(N[C@@H]3CCCC[C@@H]3N)nc21`, the residual activity in [2] was 89%; in assay [3] it was 95%; in assay [4], 40%; in assay [5], 62%; in assay [6], 13%; in assay [7] it was 85%. The residual activity worked out at 68% in [8], 21% in assay [9] and 1% in assay [10].

In the case of `O=C1NC(=O)c2c1c1c3ccccc3n3c1c1c2c2ccccc2n1C1CCC3O1`, the residual activity in [2] was 60%; in assay [7], 95%; in assay [8] it was 88%; in assay [9], 2%; in assay [10] it was 4%.

On to `O=C1Nc2ccc3ncsc3c2/C1=C/c1c[nH]cn1`, for which the residual activity in [1] is 86% (inactive); in assay [2], 7%; in assay [3], 66%; in assay [4], 20%; in assay [5], 82%; in [6] it was 33%. In addition, the residual activity in assay [7] was 0%; in assay [8], -2%; in assay [9], 2%; in assay [10], 0%.

Regarding `COc1ccc2c(c[n+](C)c3c4cc5c(cc4ccc23)OCO5)c1OC`, the residual activity in [3] came to 85%; in assay [4] it was 97%; in assay [5], 92%; in [6], 82%; in [7], 83%; in assay [8], 75%. Besides, the residual activity in [9] stood at 130%; in assay [10] it was 60%.

Regarding `CCc1nc(-c2ccc(OC)cc2)[nH]c1-c1ccncc1`, the residual activity in assay [1] was 105% (inactive); in assay [5], 104%; in assay [6] it was 75%; in assay [9], 67%; in assay [10], 62%.

As for `CC(C)(C)c1cc(C=C(C#N)C#N)cc(Br)c1O`, the residual activity in assay [1] is 99% (inactive); in assay [2], 109%; in [3] it was 80%; in assay [4] it was 4%; in assay [6], 51%; in [7] it was 104%. Also, the residual activity in assay [8] amounted to 122%; in [9], 108%; in assay [10], 45%.

Regarding `O=c1[nH]c2ccccc2n1C1CCN(Cc2ccc(-c3nc4cc5[nH]cnc5cc4nc3-c3ccccc3)cc2)CC1`, the residual activity in [1] was 109% (inactive); in [2], 96%; in assay [3], 114%; in [4], 137%; in [5] it was 117%; in [6] it was 89%. Besides, the residual activity in [7] worked out at 70%; in assay [8], 92%; in assay [9], 116%; in assay [10] it was 77%.

As for `C[S+]([O-])c1ccc(-c2nc(-c3ccc(F)cc3)c(-c3ccncc3)[nH]2)cc1` (stereo not drawn), the residual activity in assay [1] is 108% (inactive); in assay [2] it was 105%; in [4], 72%; in [6] it was 55%; in [7], 117%; in assay [8], 118%. Moreover, the results for the residual activity in assay [9] and in assay [10] were 102% and 80%, respectively.

Take `COc1cc(OC)c(/C=C2\C(=O)Nc3ccccc32)c(OC)c1`: the residual activity stood at 90% in assay [2]; 104% in assay [3]; 85% in [4]; 123% in assay [5]; 77% in assay [6]; 107% in assay [7]. In addition, the residual activity worked out at 107% in assay [8], 59% in assay [9] and 48% in [10].

As to `COc1ccc2c(c1)/C(=C/c1cnc[nH]1)C(=O)N2`, the residual activity was 41% in assay [2]; 47% in [6]; 42% in assay [7]; 2% in assay [8]; 21% in [9]; 0% in assay [10].

Consider `CC(C)[C@H](CO)Nc1nc(Nc2cccc(Cl)c2)c2ncn(C(C)C)c2n1`, for which the residual activity in [1] is 101% (inactive); in assay [2] it was 96%; in [3] it was 62%; in assay [4] it was 14%; in assay [5], 22%; in [6] it was 1%. For the same compound, the values for the residual activity in [8], in assay [9] and in assay [10] were 72%, 72% and 17%, respectively.

Take `COc1cc2ncnc(Nc3ccc(OCc4ccccc4)cc3)c2cc1OC`: the residual activity in assay [1] was 101% (inactive); in assay [2] it was 92%; in assay [3], 93%; in [4], 111%; in assay [5], 103%; in assay [6] it was 96%. In addition, the residual activity was 41% in [7], 38% in assay [8], 6% in assay [9] and 3% in assay [10].

As to `N/C(=N\[N+](=O)[O-])N/N=C\c1ccc(-c2cccc([N+](=O)[O-])c2)o1`, the residual activity in [2] is 86%; in [5], 96%; in assay [6], 83%; in [9], 80%; in assay [10] it was 53%.

Turning to `O=C1c2ccccc2-c2nc3nnnn3nc21`, the residual activity in [1] was 113% (inactive); in assay [2], 143%; in assay [3] it was 107%; in assay [4], 112%; in assay [6] it was 113%; in assay [7], 71%.

For `c1cc(-c2cnn3cc(-c4ccc(OCCN5CCCCC5)cc4)cnc23)ccn1`, the residual activity was 84% in assay [2]; 4% in assay [3]; -4% in [4]; 12% in [5]; 1% in assay [6]; 64% in assay [7]. The residual activity was determined as 48% in [8], 18% in [9] and 2% in assay [10].

Source of the values: ChEMBL document CHEMBL2218924, “A broad activity screen in support of a chemogenomic map for kinase signalling research and drug discovery” (Biochem J, 2013).
